The results in this text go back to PubChem BioAssay (Tox21).

Structures are written as SMILES. “And” between values parts separate entries of the source, which are not always exact repeats. Equal entries are not always repeated. Inconclusive results are not listed. Some compounds were tested as several samples or in several runs, with calls that do not always agree. The source made the active and inactive calls. Calls follow the shape of the dose curve; as a rule, active = well fitted cell-killing curve with a large enough effect in the repeat runs; inconclusive = weak or mixed curves; inactive = no such curve, though single readings can be large or run the other way.
% is scaled to controls: 0 for no effect and ±100 for the full control effect; potency is read from the fitted curve at half-maximal effect.

A short description of this experiment: qHTS assay to identify small molecule agonists of the peroxisome proliferator-activated receptor delta (PPARd) signaling pathway - cell viability counter screen (AID 743211). Also: nearly all actives have a fitted effect of over 55% in size. The settings on record: PPARd-bla HEK293H viability, CellTiter-Glo luminescence, 17 h; series mostly up to 62.6 µM; activity change, negative = cytotoxicity: at the top concentration. The text has this: U.S. Tox21 Program National Center for Advancing Translational Sciences [NCATS] NIH Chemical Genomics Center [NCGC] U.S. Environmental Protection Agency [EPA] National Institutes of Environmental Health Sciences [NIEHS] National Toxicology Program [NTP] U.S. Food and Drug Administration [FDA] Tox21 Assay Overview: The peroxisome proliferator-activated receptors (PPARs) are lipid-activated transcription factors of the nuclear receptor superfamily with three distinct subtypes namely PPAR alpha, PPAR delta (PPARd) and PPAR gamma. All these subtypes heterodimerizes with Retinoid X receptor (RXR) and have different physiological functions. […] To identify the compounds that activate PPAR-delta signaling, GeneBLAzer PPAR delta UAS-bla HEK293H cell line (Invitrogen, Carlsbad, CA, USA) containing a beta-lactamase reporter gene under the control of an Upstream Activator Sequence (UAS) was used to screen the Tox21 compound library. The cytotoxicity of the Tox21 compound library against the PPARd-bla cell line was tested in parallel by measuring the cell viability using CellTiter-Glo assay (Promega, Madison, WI) in the same wells.
Tox21 Assay Protocol Summary: PPARd-bla cells were dispensed at 3000 cells/6uL/well in 1536-well black wall/clear bottom plates using a Multidrop Combi (Thermo Fisher Scientific, Waltham, MA) dispenser. After the assay plates were incubated at 37 C and 5% CO2 for 5 h, 23 nL of compounds dissolved in DMSO, positive controls or DMSO only was transferred to the assay plate by a Pintool station (Kalypsys, San Diego, CA). The assay plates were incubated at 37C for 17 h. After 1 uL of LiveBLAzerTM B/G FRET substrate was added using a Bioraptr Flying Reagent Dispenser (FRD) workstation (Beckman Coulter, Indianapolis, IN, USA), the plates were incubated at room temperature for 2 h, and fluorescence intensity was measured by an Envision plate reader (PerkinElmer, Shelton, CT). For cell viability readout that measures cytotoxicity, 3 ul/well of CellTiter-Glo reagent was added into the assay plates using a Bioraptr FRD. After 30 min incubation at room temperature, the luminescence intensity in the plates was measured using a ViewLux plate reader (PerkinElmer).
In general terms: Quantitative high-throughput screening tests each substance at several concentrations.
In the case of `COc1ccc(C(=O)/C(Br)=C\C(=O)O)cc1`, the “activity change, negative = cytotoxicity” value is -12.5% (inactive).

Consider `CN1CCN(CCC(=O)N2c3ccccc3Sc3ccc(C(F)(F)F)cc32)CC1`, for which the Potency was 11.9 µM (active).

With `CCCCN(CCCC)C(=O)N(CCCC)CCCC`, the “activity change, negative = cytotoxicity” value is 3.21% (inactive).

Take `CCOC(=O)O[C@H](C)OC(=O)c1ccc2c(c1)cc(C(=O)NC1CCN(C(C)C)CC1)n2Cc1cc(-c2ccc(Cl)s2)on1`: the Potency is 8.14 µM (active).

`CCCCN(CCCC)c1ccc(C(=O)c2ccccc2C(=O)O)c(O)c1`: the Potency was 44.1 µM (active).

Consider `CCCCCCCCCCCCc1ccc(O)cc1`, for which the Potency was 24.5 µM (active).

For `C[C@]12CCC(=O)C=C1CC[C@@H]1[C@@H]2[C@@H](O)C[C@@]2(C)[C@H]1CC[C@]2(O)C(=O)COC(=O)CCC(=O)O`, the “activity change, negative = cytotoxicity” value was 1.86% (inactive).

As to `Nc1ccc2cc(S(=O)(=O)O)cc(O)c2c1N=Nc1ccccc1C(F)(F)F`, the “activity change, negative = cytotoxicity” value was 3.3% (inactive).

As for `Cc1ccc2oc(CN(Cc3ccccc3)C(=O)Nc3c(F)cc(F)cc3F)c(-c3ccc(Cl)cc3)c2c1`, the “activity change, negative = cytotoxicity” value is -17.6% (inactive).

For the compound `CCN1/C(=C/C=C/c2sc3ccccc3[n+]2CC)Sc2ccccc21`, the Potency is 14.6 µM (active).

With `C=CC(=O)OCC(CO)(COCC(COC(=O)C=C)(COC(=O)C=C)COC(=O)C=C)COC(=O)C=C`, the Potency is 3.05 µM (active).

For the compound `C[C@H](CCC(=O)O)[C@H]1CC[C@H]2[C@@H]3CC[C@@H]4C[C@H](O)CC[C@]4(C)[C@H]3CC[C@]12C`, the Potency result is “inactive and 54.9 µM (active)”.

`CC(C)(C)C1CCC(CC2=C(O)c3ccccc3C(=O)C2=O)CC1` (stereo not given): the “activity change, negative = cytotoxicity” value is -23.5% (inactive).

Turning to `On1ccccc1=S`, the Potency is 0.385 µM (active).

As for `OCCCCCCCCCCCCBr`, the “activity change, negative = cytotoxicity” value is -13.3% [at 81.1 µM] (inactive).

For `C=CC(=O)OCC(CO)(COC(=O)C=C)COC(=O)C=C`, the Potency is 6.94 µM (active) and 11 µM (active).

Regarding `CCCCCCOC(=O)c1ccc(O)cc1`, the Potency is 38.9 µM (active) and inactive.

As to `NNC(=O)c1cccc(C(=O)NN)c1`, the “activity change, negative = cytotoxicity” value is 6.38% (inactive).

As to `CCN(CC)CCCC(C)Nc1c2ccc(Cl)cc2nc2ccc(OC)cc12` (stereo not given), the Potency was 11.9 µM (active).

Turning to `CCCCCCCC/C=C/CCCCCCCC1=NCCN1CCO`, the Potency is 30.9 µM (active).

For `OCCN1CCN(CC/C=C2/c3ccccc3Sc3ccc(C(F)(F)F)cc32)CC1`, the Potency was 26.6 µM (active).

On to `COC(=O)C1=C(C)NC(C)=C(C(=O)OCC(C)C)C1c1ccccc1[N+](=O)[O-]` (stereo not given), for which the Potency is 21.9 µM (active) and inactive.

For `CCCCCCCC/C=C\CCCCCCCCOCCO`, the Potency was 17.9 µM (active).

Turning to `O=C1C=CC(=O)N1c1ccc(Cc2ccc(N3C(=O)C=CC3=O)cc2)cc1`, the Potency is 38.9 µM (active).

Turning to `Cc1cc(C2CCCCC2)n(O)c(=O)c1`, the Potency is 5.31 µM (active).

For `C=CC(=O)OCCn1c(=O)n(CCOC(=O)C=C)c(=O)n(CCOC(=O)C=C)c1=O`, the Potency is 19.5 µM (active).

Regarding `O=C(O)c1c(Cl)cccc1Cl`, the “activity change, negative = cytotoxicity” value is 8.06% (inactive).

In the case of `CCCC(C)c1ccccc1O` (stereo not given), the “activity change, negative = cytotoxicity” value is -6.1% (inactive).

`Clc1ccc2cc3ccccc3cc2c1`: the “activity change, negative = cytotoxicity” value was 10.5% (inactive).

Turning to `CC(C)(C)C(=O)OCOC(=O)[C@@H]1N2C(=O)[C@@H](NC(=O)[C@H](N)c3ccccc3)[C@H]2SC1(C)C`, the “activity change, negative = cytotoxicity” value is -18.3% (inactive).

Regarding `C/C=C(\C)C(=O)OCc1ccccc1`, the “activity change, negative = cytotoxicity” value is -9.5% (inactive).

Take `COc1cccc2c1C(=O)c1c(O)c3c(c(O)c1C2=O)C[C@@](O)(C(=O)CO)C[C@@H]3O[C@H]1C[C@H](N)[C@H](O[C@@H]2CCCCO2)[C@H](C)O1`: the “activity change, negative = cytotoxicity” value was -24.9% (inactive).

With `O=[N+]([O-])c1cc([N+](=O)[O-])c2ccc(S(=O)(=O)O)cc2c1O`, the “activity change, negative = cytotoxicity” value was -6.22% (inactive).

For the compound `Cc1cc(O)c(Cl)c(C)c1Cl`, the Potency was 43.6 µM (active).

`Cc1onc(-c2c(Cl)cccc2Cl)c1C(=O)N[C@@H]1C(=O)N2[C@@H]1SC(C)(C)[C@@H]2C(=O)O`: the “activity change, negative = cytotoxicity” value is -22.9% (inactive).

Take `O=c1[nH]sc2ccccc12`: the Potency is 17.4 µM (active).

For `CCOC(=O)c1nc(C(Cl)(Cl)Cl)n(-c2ccc(Cl)cc2Cl)n1`, the Potency was 54.9 µM (active).

`CCCCCCCCCCC=O`: the “activity change, negative = cytotoxicity” value was 1.51% [at 81.1 µM] (inactive).

As to `O=C(OCC1CO1)C1CCCCC1C(=O)OCC1CO1` (stereo not given), the “activity change, negative = cytotoxicity” value is -0.0307% (inactive).

`N/C(=N\N=C\c1ccc(Cl)cc1)N/N=C/c1ccc(Cl)cc1`: the “activity change, negative = cytotoxicity” value is -6.73% (inactive).
